Structures are written as SMILES. Where “and” joins values, the source holds several entries; their conditions need not be identical. Equal entries are not always repeated. Compounds without any hit were thinned out: in the full panel of roughly 83,000, 20% have a hit.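 Interpretation: 100, growth as untreated; towards 0, rising growth inhibition; 0, no net growth; 0 to -100, cell death. Compounds scoring below 10 were considered active.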 A number with no mark means an inactive call. Calls of active or inactive are those of the source.

This assay deals with MDA-MB-468 breast. Description: NCI-60 one-dose screen, 48 h (100 = growth as untreated, 0 = no growth, -100 = all killed). The settings on record: 10 µM unless noted.
`CC(=O)n1nc(C(=O)OC(C)(C)C)c2cc(F)c(F)cc21`: the growth is 97.4%.
Next, `COc1ccc(C2Nc3ccccc3-n3cccc32)cc1` (stereo not given): 108%; `Cc1cc(Nc2ccc(Cl)c(Cl)c2)nc(N)n1`: 54.5%.
Next, `C/C(=N\OC(=O)Nc1cccc(Cl)c1)c1ccccc1`: 75.1%.
For `Nc1nc(N)c(N)c(Nc2ccc(CCO)cc2)n1` the value was 92.8%; for `COc1ccc2[nH]cc(/C=N/Nc3ccnc4cc(Cl)ccc34)c2c1`, -80.8% (active); for `COc1cc2c(cc1OC)-c1ccc3cc4c(cc3c1N(CCCn1ccnc1)C2)OCO4`, -63.7% (active).
`O=C(/C=C/c1ccc(Oc2ccc(Br)cc2)cc1)c1ccc(Br)cc1`: the growth was 98.3%.
As for `CCN(CC)CCOc1ccc(C(=C(C)Cc2ccc(OC)cc2)c2ccc(OCCN(CC)CC)cc2)cc1`, the growth was -25.4% (active).
For `CCOC(=O)CC(=O)CSC1=NC2C(NN1)N(C)C(=O)N2C` (stereo not given) the value was 12.2%; for `CCc1ccccc1-n1c(N)c(C#N)c(-c2ccc(N(C)C)cc2)c(C#N)c1=O`, 116%.
For `Cc1ccn2c(-c3csc(Nc4cccc(O)c4)n3)c(C)nc2c1` the value was -33.1% (active).
For `CC(C)c1ccc(C(=O)Nc2nc3ccc(O)cc3s2)cc1` the value was 2.85% (active); for `CCN=Cc1c(O)c(O)c(C(C)C)c2cc(C)c(-c3c(C)cc4c(C(C)C)c(O)c(O)c(C=NCC)c4c3O)c(O)c12`, 55.7%; for `O=C(O)c1cccc([N+](=O)[O-])c1O`, 102%.
Consider `CN(CCCCCl)P(=O)(OCc1ccc([N+](=O)[O-])o1)C(F)(F)c1ccc(CC(=O)NC[C@@H](O)/C=C\[C@@H](O)[C@H](CO)Cc2ccccc2)cc1` (stereo not given in full), for which the growth is 55%.
Next, `CCCCCCCCCCCCCC[n+]1ccc(C(N)=O)cc1`: -40.6% (active).
For `C#CCNC(=S)N/N=C(\C)c1ccccn1` the value was -31.4% (active); for `O=C(CN1CCN(c2cc3c(cc2F)c(=O)c(C(=O)O)cn3C2CC2)CC1)Nc1nc(-c2ccccc2)cs1`, 37.4%.
Next, `COc1cc(/C=N/n2cnc3oc(-c4ccccc4)cc3c2=N)cc(CN2CCCC2)c1O`: 82%; `O=C(O)C1C2C=CC(C2)C1C(=O)O` (stereo not given): 119% and 22.9% and 92.2%.
On to `Cc1nc(N)sc1Sc1nc2ccc(Cl)cc2c(=O)n1-c1ccc(Oc2ccccc2)cc1`, for which the growth was 76.6%.
Next, `O=C(NNC(=O)c1ccc(NC(=O)c2ccccn2)cc1)Nc1ccc2ccccc2c1`: 119%; `CC[C@]1(O)C[C@H]2CN(CCc3c([nH]c4ccccc34)C(C(=O)OC)(c3cc4c(cc3OC)N(C)[C@H]3[C@@](O)(C(=O)OC)[C@H](OC(C)=O)[C@]5(CC)[C@@H]6C[C@@H]6CN6CC[C@]43[C@@H]65)C2)C1` (stereo not given in full): 28.1%.
Next, `Cc1c(N(C)CS(=O)(=O)O)c(=O)n(-c2ccccc2)n1C`: 106%; `CC1(C)CC[C@]23CC[C@]4(C)[C@H](CC[C@@H]5[C@@]6(C)CCNCC(C)(C)[C@@H]6CC[C@]54C)[C@H]2[C@H]1OC3`: 65.4%; `Cc1ccc2[nH]c(=O)cc(-n3nncc3COc3ccc(C=O)cc3)c2c1`: 114%.
Next, `CCCNNC(=O)c1ccc(CNC(=O)/C=C/c2ccccc2)cc1`: 54.5% [2.5 µM]; `C=CCOC1=CC(=O)c2ccccc2C1=O`: 29.2%; `NC(=O)CC1(O)C=C(Br)C(=O)C(Br)=C1`: -9.32% (active).
Regarding `Cc1nc2c(=O)[nH]c(SCC(=O)Nc3cccc(F)c3)nc2[nH]c1=O`, the growth is 98.9%.
Next, `CCOC(=O)c1c(NCC(=O)Nc2cccc([N+](=O)[O-])c2)sc2c1CCCC2`: -77.2% (active); `COc1cc(Cn2c(-c3ccccc3)c(Cl)c3c2-c2oncc2CC3)cc(OC)c1`: 114%.
Next, `Cc1nc2ncnc(Cl)c2[nH]1`: 105%.
Next, `Cc1ccc(C(=O)Nc2ccc(CN3CCN(C)CC3)c(C(F)(F)F)c2)cc1C#Cc1cncc2ncccc12`: 37.3%; `O=NN(C(=O)NC1CCC(C(=O)O)CC1)C1CCC(C(=O)O)CC1` (stereo not given): 96.1%; `C=CCN1C(=O)c2cccc3c(-c4ccc5c(c4)ncn5C4CCCCC4)ccc(c23)C1=O`: 34.6%.
On to `COc1ccc(C(=O)CC(c2ccccc2)C(C#N)c2ccccc2)cc1` (stereo not given), for which the growth is 69.8%.
Next, `CN(C)c1cnccn1`: 56.1%.
Next, `C[C@H](Oc1cc(-c2cnn(C3CCNCC3)c2)cnc1N)c1c(Cl)ccc(F)c1Cl`: 34.9%.

These data come from PubChem BioAssay (NCI).
